ClpP mod: qHTS Assay for Activators of ClpP | ATP-dependent Clp protease proteolytic subunit (Bacillus subtilis (strain 168)), P80244 | purified B. subtilis ClpP, FRET peptide cleavage, 20 min | Potency, µM (top dose mostly 57.5 µM), without a hit: at the highest dose activity change, negative = active | 340,000 compounds, 1.9% hits; active = well fitted falling curve with a large enough effect; inconclusive = small, poorly fitted or top-dose-only effect; inactive = no such curve, though single readings can be large or run the other way; note: the source files actives as falling curves though it sought activators and does not explain the sign; nearly all actives have a fitted effect of over 65% in size
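FRET quenching reversal measured ClpP activation: 10 microg/mL B. subtilis ClpP at pH 8 with the FRET-FV decapeptide, read at 430 nm after 320 nm excitation. The 20-min minus 0-min signal was scaled between DMSO/no-enzyme wells and ADEP (5.8 microM final).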
HEK293 tox: cytotoxicity in counter-screen for GLP-1R inverse agonists. 410,000 compounds, 0.13% hits. AID 624418. Potency, µM (doses to about 38.3 µM), inactives show top-dose activity change, negative = inhibition, usual class: inhibitors. HEK293 cAMP-luciferase reporter cells, luminescence, 24 h;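 note: loss of luciferase light is scored as toxicity; % is set by controls: 0 for no effect and ±100 for the full control effect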
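Luminescence readout: signal drop marks cytotoxicity. Plated cells grew 12 h at 37 °C, 5% CO2, received 23 nL compound for 24 h, then got luciferase reagent, read after 12 min at RT.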
GLP-1R inv ag: inverse agonists of human GLP-1 receptor | P43220 | HEK293 GLP-1R CRE-luciferase, luminescence, 24 h; GLP-1R form is constitutively active | Potency, µM (series often up to 38.3 µM), for the others: at the top dose activity change, negative = inhibition, actives largely listed as inhibitors | 410,000 compounds, 1.6% hits | AID 624417; note: % is set by controls: 0 for no effect and ±100 for the full control effect; nearly all actives have a fitted effect of over 55% in size
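Luminescence readout: a drop in cAMP-driven luciferase signal flags inverse agonism at a constitutively active GLP-1R stably expressed in HEK293. Compound exposure lasted 24 hr at 37 deg C, 5% CO2.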
GLP1R ag: GLP-1 receptor (human) agonism | HEK293 GLP-1R CRE-luciferase, luminescence, 4-6 h; cells express a hypersensitive GLP-1R form | Potency, µM (top dose mostly 45.6 µM), without a hit: top-dose activation, most hits filed as activators | 380,000 compounds, 0.007% hits | AID 624172; note: % of control where 0% means no effect
An asterisk follows results filed as active; [ ] = dose if it differs, or a comment. This is a sample that favours compounds with a hit; in the whole collection about 3.2% have one here. Unless noted, calls come from the whole dose curve; as a rule, active = well fitted curve in the direction sought with a large enough effect; inconclusive = small, poorly fitted or top-dose-only effect, or another doubt; inactive = no such curve, though single readings can be large; an effect the other way counts as inactive or inconclusive. Potency is the fitted concentration of half-maximal effect.

CCOc1ccccc1C(=O)OCC(=O)Nc1ncc(C(F)(F)F)cc1Cl was read as ClpP mod -18%, HEK293 tox 0%, GLP-1R inv ag 0% and GLP1R ag 1%.
O=c1c2ccccc2nc(-c2ccoc2)n1CCc1ccccc1 was read as ClpP mod 25µM*, HEK293 tox 3%, GLP-1R inv ag inconclusive and GLP1R ag -2%.
For Cc1cc(C)c(NS(=O)(=O)c2ccc(-c3cnc(C4CC4)o3)cc2)c(C)c1 the results were ClpP mod -25%, HEK293 tox inconclusive and GLP-1R inv ag inconclusive.
For COc1ccc(S(=O)(=O)N2CCOCC2)cc1NC(=O)Cc1ccsc1 the results were ClpP mod 20µM*, HEK293 tox -2%, GLP-1R inv ag 5% and GLP1R ag 3%.
c1ccc(-n2nc3c(ccc4cnnc43)[nH]2)cc1 was read as ClpP mod 11µM*, HEK293 tox 66%, GLP-1R inv ag 97% and GLP1R ag -9%.
For O=C(COc1ccc(F)cc1)Nc1nnc(-c2ccncc2)s1 the results were ClpP mod 25µM*, HEK293 tox 9%, GLP-1R inv ag -9% and GLP1R ag -2%.
COCCCNC(=O)c1cnc2sc(N3CCCCC3)nn2c1=O was read as ClpP mod 4%, HEK293 tox -7% and GLP-1R inv ag 5%.
`CC(C)(C)NC(=O)[C@H]1CC[C@H]2[C@@H]3CC=C4C=C(C(=O)O)CC[C@@]4(C)[C@H]3CC[C@]12C` gave GLP1R ag -6%.
CN1CCN(S(=O)(=O)c2ccc(NC(=O)c3cccs3)cc2)CC1 was read as ClpP mod -1%, HEK293 tox 4%, GLP-1R inv ag 1% and GLP1R ag 1%.
`Nc1ncnc(Sc2ccccc2)c1[N+](=O)[O-]` gave ClpP mod -5%, HEK293 tox -23%, GLP-1R inv ag inconclusive and GLP1R ag 0%.
Screening Cc1cc(O)c2c(C)c(CC(=O)N3CCCCC3)c(=O)oc2c1 returned ClpP mod 1%, HEK293 tox -9% and GLP-1R inv ag 6%.
For Oc1ccc(C(=S)N2CCCCC2)cc1 the results were ClpP mod 1%, HEK293 tox -2%, GLP-1R inv ag 6% and GLP1R ag 3%.
Screening CN(CC(=O)Nc1ccccc1Br)C(=O)c1ccc(-c2ccc(Cl)cc2)o1 returned ClpP mod 32µM*, HEK293 tox -19%, GLP-1R inv ag -29% and GLP1R ag 0%.
`Cc1cc(C)cc(NC(=O)Nc2ccc(-n3ccc(C(F)(F)F)n3)cc2)c1` gave HEK293 tox inconclusive, GLP-1R inv ag 2.2µM* and GLP1R ag 0%.
For O=C(NCCO)C1CCN(C(=O)c2ccc(-c3ccccc3)cc2)CC1 the results were ClpP mod 32µM*, HEK293 tox 5%[7.66 µM], GLP-1R inv ag 0%[7.66 µM] and GLP1R ag 4%.
For CC1(C)CC(C(CCN(Cc2ccccc2)C(=O)c2ccco2)c2ccc(F)cc2)CCO1 (centres undefined) the results were ClpP mod -1%, HEK293 tox inconclusive, GLP-1R inv ag 7.9µM* and GLP1R ag -29%.
`CCOc1ccc2nc(N3CCC(C(=O)Nc4ccccc4CC)CC3)sc2c1` gave ClpP mod 0%, HEK293 tox -7% and GLP-1R inv ag 16%.
For Cc1ccc2nc(SC(C(=O)Nc3ccc(F)cc3)c3ccccc3)[nH]c2c1 (centres undefined) the results were ClpP mod -7%, HEK293 tox inconclusive, GLP-1R inv ag 5.6µM* and GLP1R ag -18%.
Screening COc1cc(NC(=O)N2CCc3nc(Nc4cc(Cl)cc(Cl)c4)ncc3C2)cc(OC)c1OC returned ClpP mod -16%, HEK293 tox inconclusive, GLP-1R inv ag 10µM* and GLP1R ag -2%.
For CCC1CN(C(=O)Nc2cccc(OC)c2)c2ccccc2O1 (centres undefined) the results were ClpP mod -2%, HEK293 tox 24% and GLP-1R inv ag inconclusive.
`CCN(CC)CCN1C(=O)c2ccccc2NC1c1ccc(OC)c(COc2ccc(NC(C)=O)cc2)c1` (centres undefined) gave ClpP mod 4%.
For CC(Cc1cccs1)NC(=O)Nc1cccc(Cl)c1 (centres undefined) the results were ClpP mod -2%, HEK293 tox -2%, GLP-1R inv ag 11µM* and GLP1R ag 2%.
For CN(C(=O)COc1ncnc2ccccc12)C1CCCCC1 the results were ClpP mod 22µM*, HEK293 tox -9%, GLP-1R inv ag 0% and GLP1R ag 1%.
For CC[N+](C)(C)c1ccc(/C=C/c2ccncc2)cc1 the results were ClpP mod 0%.

Bioassay records: PubChem BioAssay, National Center for Advancing Translational Sciences (NCATS)
